Out of some 420,000 compounds screened, about 50,000 (12%) were called active. A call without a number means that no potency is given here. Inconclusive results (about 26%) are left out. Calls come from the whole dose curve; as a rule, active = well fitted inhibition curve with a large enough effect; inconclusive = small, poorly fitted or top-dose-only effect; inactive = flat fitted curve, though single readings scatter. The full list was thinned out, with actives kept by preference. Where a SMILES comes first, the peptide text is derived from it. Bridges are numbered along the chain shown (N, C = ends). [ ]: non-standard residue; d: D form. The star is where a group is joined. X4 = CC[C@H](C)CCCCC(=O)*; Dab = NCC[C@H](N)C(=O)O
experiment: qHTS for Inhibitors of human tyrosyl-DNA phosphodiesterase 1 (TDP1): qHTS in cells in presence of CPT; conditions: chicken DT40 Tdp1-/-;hTDP1 cells + 20 nM CPT, ATP luminescence, 48 h; series mostly up to 46.2 µM; note: nearly all actives have a fitted effect of over 55% in size
Procedure, shortened: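 Cell growth measured by CellTiter-Glo luminescence after a minimum 48 h, 37 C compound exposure with 20 nM CPT in Tdp1-knockout DT40 cells stably expressing hTDP1, seeded 400/well; qHTS titration format.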
Potency is the fitted concentration of half-maximal effect.

SMILES	Potency
C#CCN(C[C@H]1[C@H](OC(=O)NC2CCCC2)[C@H](OC(=O)NC2CCCC2)C[C@H]2C(=O)N(c3ccccc3)C(=O)[C@@H]12)S(=O)(=O)c1ccc(C)cc1	inactive
COc1ccc(N=Cc2c(O)[nH]c3ccccc23)cc1OC	inactive
CCn1c(COc2ccccc2)nnc1SCC(=O)NCc1ccco1	inactive
CSc1ccccc1NC(=O)c1ccc2c(c1)CCN2S(C)(=O)=O	inactive
FC(F)(F)c1ccccc1-c1nc(-n2ccnc2)c2ccccc2n1	inactive
COc1ccc(/C=C2\N=C3CCCN3C2=O)cc1	inactive
COc1ccc(C(=O)NC2CCN(C(=S)Nc3ccccc3)CC2)cc1	inactive
COC(=O)Cc1ccc(OCC(=O)NC2CCCC2)cc1	inactive
Cc1cc2nc(-c3ccco3)c(Cc3cccc(F)c3)n2c(C)c1Br	16.4 µM (active)
Cc1oc(C)c2c(=O)cc(-c3ccc4c(c3)OCO4)cc(OC(=O)c3ccc(Cl)cc3)c12	20.6 µM (active)
COc1cccc(CN2CCN(Cc3ccc4cccc(F)c4n3)CC2CCO)c1 (configuration not stated)	inactive
O=C(Nc1ccc(OC(F)(F)F)cc1)c1cc2c(=O)n3ccccc3nc2s1	inactive
CC(=O)Nc1ccc(Oc2ccc3c(c2)C(=O)NC3=O)cc1	inactive
CN1C(=O)C2(OCCCO2)c2cc(Cl)ccc21	inactive
CN(C)CCNC(=O)Nc1cccc(Cl)c1Cl	inactive
Cc1ccc(S(=O)(=O)NCCCn2ccnc2)cc1C(=O)NC(C)C	inactive
COc1ccc(C(c2nnnn2Cc2cccs2)N2CCN(c3ccccc3)CC2)cc1OC (configuration not stated)	inactive
CCCCNc1ccc(-c2nc(-c3ccncc3)no2)cc1[N+](=O)[O-]	inactive
COc1ccc(SC[C@H](Cc2ccccc2)N2CCN(CCc3ccccc3)CCC2=O)cc1	23.1 µM (active)
N/C(=N\OC(=O)Nc1ccccc1)c1ccno1	inactive
Cc1ccsc1/C=N/n1c(=S)[nH]nc(C)c1=O	16.4 µM (active)
O=C(NCCC1CCCCN1S(=O)(=O)c1cccs1)C(=O)Nc1ccc(F)cc1F (configuration not stated)	2.91 µM (active)
CSc1nccc(NC(=O)c2ccc(C(C)(C)C)cc2)n1	9.2 µM (active)
CCc1nonc1NC(=O)c1oc2ccc(Cl)cc2c1C	inactive
C[N+](C)(C)CCNC(=O)c1c[nH]c2ccccc12	inactive

SMILES	Potency
Cc1ccc(SCCC(=O)OCC(=O)Nc2ncc(Cl)cc2Cl)cc1	inactive
O=C(CCl)Nc1cccc(CP(=O)(c2ccccc2)c2ccccc2)c1	3.26 µM (active)
C=CCn1c(SCC(=O)CC(=O)OCC)nc2cc(C(=O)N3CCC(C(N)=O)CC3)ccc2c1=O	inactive
C=CCn1c(SCC(=O)NCCCO)nc2sc3c(c2c1=O)CCC3	inactive
c1ccc2c(c1)CCc1snnc1-2	inactive
O=C(N/N=C/c1ccc([N+](=O)[O-])o1)c1cn(-c2ccccc2)nc1-c1ccc(F)cc1	7.31 µM (active)
COc1ccc(-c2cc(=O)oc3cc(OC(C)C(=O)NCC4CCC(C(=O)O)CC4)ccc23)cc1 (configuration not stated)	inactive
CCOC(=O)c1ccc(NC(=O)CCS(=O)(=O)c2ccc(C)cc2)cc1	18.4 µM (active)
CC1CN(Cc2ccco2)C(=S)N(c2ccccc2)C1=O (configuration not stated)	inactive
COc1ccc(NC(=O)c2cnc(Nc3ccc(C)c(Cl)c3)c3ccccc23)cc1OC	inactive
O=C(Cn1cc(C(F)(F)F)ccc1=O)N/N=C/c1ccc(Cl)cc1Cl	inactive
COC(=O)C(C)Sc1nc2c(c(=O)n(C)c(=O)n2C)n1Cc1cccc(C)c1 (configuration not stated)	inactive
COc1ccc(C(=O)OCC(=O)NCCCc2ccccc2)cc1OC	inactive
Cc1ccc(S(=O)(=O)NCCC(=O)NNC(=O)C2COc3ccccc3O2)cc1 (configuration not stated)	inactive
COc1ccccc1OCC(=O)Nc1ccccc1C(=O)NC1CC1	inactive
CCC(=O)Nc1ccccc1C(=O)N1CCN(Cc2ccccc2)CC1	inactive
COc1cc(CCN=Cc2ccccc2O)c([N+](=O)[O-])cc1OC	inactive
OC[C@@H]1CN(Cc2ccc(-c3ccccc3)cc2)C[C@H](n2cnc3c(NC4CCCC4)ncnc32)O1	1.03 µM (active)
Cn1c(SCC(=O)Nc2nccs2)nnc1-c1cccnc1	inactive
COc1ccc(CC(=O)Nc2ccc3c(c2)CCC3)cc1S(=O)(=O)N1CCOCC1	inactive
C=CCNC(=O)c1ccc2c3n(nc2c1)-c1ccc(C)cc1CO3	20.6 µM (active)
COc1ccccc1CNC(=O)Cn1nc(C)c2nn(-c3ccc(Cl)cc3)c(C)c2c1=O	20.6 µM (active)
CN(C)/C=C/C(=O)c1ccccc1F	inactive
Cc1cc(C)c(S(=O)(=O)N(C)CC(=O)NCC2CCCO2)c(C)c1 (configuration not stated)	inactive
CCOc1ccc(-n2c(SCC(=O)NCc3ccccc3)nc3n[nH]c(C)c3c2=N)cc1	9.2 µM (active)

SMILES	Potency
O=C(c1ncn2c1c(=O)[nH]c1ccccc12)N1CCc2ccccc2C1	inactive
COc1ccc2c(c1)c1ncn(Cc3ccccn3)c(=O)c1n2C	inactive
O=C1Cc2cc(S(=O)(=O)Nc3cccc(F)c3)ccc2N1	inactive
CCCC(=O)N(CCN1CCOCC1)c1nc2ccc(OCC)cc2s1	inactive
O=C(O)c1ccccc1-c1ccccc1C(=O)Nc1ccccc1Br	inactive
CC1CCCCC12NC(=O)N(CC(=O)N1CCN(c3ccccc3)CC1)C2=O (configuration not stated)	inactive
COC(=O)c1c(NC(=O)c2ccccc2F)sc2c1C(C(=O)OC)CC2 (configuration not stated)	inactive
Cc1cc(C)cc(OCC(=O)Nc2ccc(S(=O)(=O)Nc3ccccn3)cc2)c1	inactive
O=C(Nc1ccccc1Cl)c1ccc2nsnc2c1	inactive
CC1CCCCN1C(=S)NCc1ccccc1 (configuration not stated)	inactive
Cc1cc(/C=N/Nc2ccc([N+](=O)[O-])cn2)c(C)n1-c1cccc(C(=O)O)c1	inactive
Cc1ccc2nnn(Cc3cccc(C(C)(C)C)c3O)c2c1	20.6 µM (active)
Cc1ccc(OCC(=O)OCc2cc(=O)n3nc(C4CC4)sc3n2)cc1C	inactive
COc1cccc(CN2CCC(C(=O)NC(c3ccc4c(c3)OCO4)c3ccccn3)CC2)c1 (configuration not stated)	inactive
CCSCc1nc(N)nc(NCCc2ccccc2)n1	inactive
CCOc1ccc(N(C)Cc2cc(=O)oc3ccc(OC)cc23)cc1	inactive
CC(=O)Nc1ccc(OC(=O)COc2ccc(Br)cc2)cc1	inactive
CC1=CC(C)(C)NC(=S)N1NC(=O)c1ccccc1Cl	inactive
C=C1C(=O)C23C(O)C1CCC2[C@]12COC3(O)C(O)C1C(C)(C)CC[C@H]2O (some centres not stated)	3.26 µM (active)
Cc1ccc(C)c(S(=O)(=O)N2CCN(CC(=O)Nc3ccc([N+](=O)[O-])cc3)CC2)c1	14.6 µM (active)
CCOc1ccc2[nH]c(=O)c(CN(CCCO)C(C)=O)cc2c1	inactive
Cc1ccc(-c2ccc(CCC(=O)O)n2-c2ccc(C(N)=O)cc2)cc1	inactive
O=C(NCCc1cccc(F)c1)C1CC(O)CN1C(=O)Nc1ccccc1 (configuration not stated)	inactive
COCCn1cnc2c1c(=O)n(Cc1ccc(Br)cc1)c(=O)n2Cc1ccccc1	inactive
COC(=O)c1ccc(C(=O)OC)c(NC(=S)N2CCN(c3ccc(F)cc3)CC2)c1	inactive

SMILES	Potency
COc1ccccc1C(CNC(=O)c1ccc(C)c(S(=O)(=O)N2CCCCC2)c1)N(C)C (configuration not stated)	inactive
Cc1ccc(OCc2cc(C(=O)N(C)CCn3ccnc3C)no2)cc1C	inactive
Cc1ccc(-c2nc3ccc(Cl)cn3c2Cc2ccccc2)cc1	20.6 µM (active)
CCOCCCNC(=O)c1cc2c(=O)n3ccccc3nc2s1	inactive
Cc1ccnc2nc(C(=O)Nc3nnc(-c4ccccc4)o3)nn12	inactive
CCC(=O)Nc1ccc2c(c1)nc(CCN1CCN(C)CC1)n2C	inactive
CCOC(=O)c1cnc2c(C)cc(C)cc2c1Nc1ccc(N2CCOCC2)cc1	25.9 µM (active)
Cc1ccc(-c2nn3c(=O)cc(CN4CCN(S(=O)(=O)c5ccc(Cl)cc5)CC4)nc3s2)cc1	inactive
O=C(CCc1nnc(Cc2ccc3c(c2)OCO3)o1)NCCc1ccccc1Cl	11.6 µM (active)
CSc1nc2ccccc2c(=O)n1Cc1ccc(F)cc1	inactive
CC[C@H](C)CCCCC(=O)N[C@@H](CCN)C(=O)N[C@H](C(=O)N[C@@H](CCN)C(=O)N[C@H]1CCNC(=O)[C@H]([C@@H](C)O)NC(=O)[C@H](CCN)NC(=O)[C@H](CCN)NC(=O)[C@H](CC(C)C)NC(=O)[C@@H](CC(C)C)NC(=O)[C@H](CCN)NC1=O)[C@@H](C)O (X4-[Dab]T[Dab][Dab][Dab][dL]L[Dab][Dab]T; lactam 4-C)	inactive
CC(C)(C)C(=O)NC1CC2CCCC(C1)N2C(=O)Nc1ccccc1F (configuration not stated)	inactive
Cc1ccc(S(=O)(=O)N[C@H](CO)C(C)C)cc1	inactive
Cc1ccc(S(=O)(=O)NC(=O)Nc2nc(-c3ccc(F)c(F)c3)cs2)cc1	inactive
CC(C)Oc1ccc(CCc2n[nH]c(=S)n2Cc2ccccc2)cc1	25.9 µM (active)
CCOc1ccccc1C(=O)Nc1ccc2c(c1)N(C)C(=O)c1ccccc1S2	4.61 µM (active)
Cc1c(Cl)c([N+](=O)[O-])nn1Cc1ccc(C(=O)N/N=C\c2cc(Cl)ccc2O)o1	3.66 µM (active)
CCc1ccccc1OCCSc1nc(-c2cccs2)nc2cc(=O)[nH]n12	inactive
FC(F)(F)c1ccc2nnc(-c3c(Cl)cccc3Cl)n2c1	inactive
CCOc1ccc(C(C)=O)cc1COC(=O)CNC(=O)c1cccs1	inactive
CCCCn1c(=O)c2oc3ccccc3c2n(CC(=O)Nc2ccccc2OC)c1=O	inactive
Cc1ccccc1S(=O)(=O)N1[C@@H](c2cccc(Cl)c2)C(C(=O)O)=CC[C@H]1c1ccc(Cl)cc1	inactive

Reference: PubChem BioAssay AID686979 (National Center for Advancing Translational Sciences (NCATS), 2013)
